What all share (test): DAPPL (digital affinity profiling via proximity ligation, sequencing); 10 mM Tris-HCl pH 7.5, 50 mM NaCl, 1 mM DTT, 4% glycerol, room temperature, 30 min; GST-TFs on glutathione beads, 16-mer random dsDNA library, 0.1% formaldehyde crosslink after washing; high values mean tight binding
Holding throughout (conditions): protein: recombinant; tags: N-terminal GST; dsDNA, one strand shown

One test addresses T1, FLI1 (Homo sapiens, UniProt Q01543 1-452).
T1 sequence: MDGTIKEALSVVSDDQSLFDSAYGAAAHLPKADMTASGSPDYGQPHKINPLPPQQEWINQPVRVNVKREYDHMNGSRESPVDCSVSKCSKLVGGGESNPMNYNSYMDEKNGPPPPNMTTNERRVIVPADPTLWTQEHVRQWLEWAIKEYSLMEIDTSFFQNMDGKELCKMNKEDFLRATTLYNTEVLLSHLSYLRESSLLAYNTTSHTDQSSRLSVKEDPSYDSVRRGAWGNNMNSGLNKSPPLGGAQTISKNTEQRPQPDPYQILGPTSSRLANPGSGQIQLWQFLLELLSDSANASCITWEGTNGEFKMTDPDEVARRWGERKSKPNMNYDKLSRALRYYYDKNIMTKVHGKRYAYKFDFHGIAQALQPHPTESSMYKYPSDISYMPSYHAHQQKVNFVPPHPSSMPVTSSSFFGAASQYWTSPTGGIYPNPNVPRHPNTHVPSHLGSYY
Summed up: (§1)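 Binding signal is given per hexamer as its read frequency for a factor divided by its frequency in the tag-only sample. GST-fused human transcription factors were expressed in yeast, captured on glutathione beads, barcoded with DNA and pooled with that sample, then incubated with 200 nmole of a 16-mer random double-stranded DNA library in Tris/NaCl/DTT/glycerol buffer for 30 min at room temperature. The pools were then washed, crosslinked, proximity-ligated, amplified by PCR and sequenced on an Illumina NextSeq500.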

The target of a further test is T2, ELK1 (Homo sapiens, UniProt P19419 1-428).
T2 sequence: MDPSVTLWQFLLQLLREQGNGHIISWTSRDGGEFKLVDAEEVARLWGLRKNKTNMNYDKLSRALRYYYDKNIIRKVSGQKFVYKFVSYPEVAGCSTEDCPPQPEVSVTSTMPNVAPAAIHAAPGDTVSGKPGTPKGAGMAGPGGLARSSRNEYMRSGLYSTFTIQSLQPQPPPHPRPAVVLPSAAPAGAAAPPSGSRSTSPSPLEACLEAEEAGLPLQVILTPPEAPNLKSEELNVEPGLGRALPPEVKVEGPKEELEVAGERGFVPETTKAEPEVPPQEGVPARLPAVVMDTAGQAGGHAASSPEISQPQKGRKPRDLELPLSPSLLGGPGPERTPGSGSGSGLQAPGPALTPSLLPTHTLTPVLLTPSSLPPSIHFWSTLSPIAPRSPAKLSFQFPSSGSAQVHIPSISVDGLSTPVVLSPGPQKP
Summed up: as §1

In the next test the target is T3, GABPA (Homo sapiens, UniProt Q06546 1-454).
T3 sequence: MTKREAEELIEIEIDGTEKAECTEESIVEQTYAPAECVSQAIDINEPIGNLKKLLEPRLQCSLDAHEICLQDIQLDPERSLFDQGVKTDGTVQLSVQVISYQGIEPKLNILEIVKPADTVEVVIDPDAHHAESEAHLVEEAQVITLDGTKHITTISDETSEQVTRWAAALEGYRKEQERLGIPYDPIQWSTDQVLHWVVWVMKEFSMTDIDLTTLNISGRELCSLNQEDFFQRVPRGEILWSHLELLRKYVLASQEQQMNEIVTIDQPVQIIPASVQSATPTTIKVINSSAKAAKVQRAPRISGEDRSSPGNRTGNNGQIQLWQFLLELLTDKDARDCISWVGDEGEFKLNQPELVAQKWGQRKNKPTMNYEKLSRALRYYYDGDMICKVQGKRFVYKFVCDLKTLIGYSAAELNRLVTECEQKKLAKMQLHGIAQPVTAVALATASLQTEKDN
The method, boiled down:
as §1

A further test addresses T4, ERG (Homo sapiens, UniProt P11308 1-479).
T4 sequence: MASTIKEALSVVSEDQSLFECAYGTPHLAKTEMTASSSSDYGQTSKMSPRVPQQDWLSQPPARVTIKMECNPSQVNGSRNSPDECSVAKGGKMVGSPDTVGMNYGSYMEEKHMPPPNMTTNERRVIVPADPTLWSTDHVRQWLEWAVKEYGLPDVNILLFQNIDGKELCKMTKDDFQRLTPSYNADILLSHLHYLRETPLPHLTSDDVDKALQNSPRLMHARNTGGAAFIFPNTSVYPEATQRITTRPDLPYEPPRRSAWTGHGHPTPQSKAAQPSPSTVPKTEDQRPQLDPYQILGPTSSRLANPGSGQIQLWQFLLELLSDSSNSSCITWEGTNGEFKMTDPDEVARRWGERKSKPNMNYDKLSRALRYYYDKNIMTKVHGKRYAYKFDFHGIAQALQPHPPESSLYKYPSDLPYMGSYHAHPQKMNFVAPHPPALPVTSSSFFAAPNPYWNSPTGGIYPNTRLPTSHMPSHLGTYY
The method, boiled down: as §1

For the next test, the target named is ELF1 (Homo sapiens, UniProt P32519 1-619). Summed up: as §1
A further test addresses T5, EHF (Homo sapiens, UniProt Q9NZC4 1-300).
T5 sequence: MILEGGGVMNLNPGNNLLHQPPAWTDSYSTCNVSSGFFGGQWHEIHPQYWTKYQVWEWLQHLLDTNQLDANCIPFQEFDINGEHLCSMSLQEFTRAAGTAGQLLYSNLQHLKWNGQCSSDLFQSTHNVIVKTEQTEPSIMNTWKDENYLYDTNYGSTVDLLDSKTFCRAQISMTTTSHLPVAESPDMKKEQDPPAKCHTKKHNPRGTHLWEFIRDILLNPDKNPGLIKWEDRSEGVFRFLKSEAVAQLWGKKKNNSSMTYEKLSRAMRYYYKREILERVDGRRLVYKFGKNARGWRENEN
Summed up: as §1

The target in the next test is SPI1 (Homo sapiens, UniProt P17947 1-270). Summed up:
as §1

A further test addresses SPIB (Homo sapiens, UniProt Q01892 1-262). Summed up: as §1
For a further test, the target named is T6, ELK3 (Homo sapiens, UniProt P41970 1-407).
T6 sequence: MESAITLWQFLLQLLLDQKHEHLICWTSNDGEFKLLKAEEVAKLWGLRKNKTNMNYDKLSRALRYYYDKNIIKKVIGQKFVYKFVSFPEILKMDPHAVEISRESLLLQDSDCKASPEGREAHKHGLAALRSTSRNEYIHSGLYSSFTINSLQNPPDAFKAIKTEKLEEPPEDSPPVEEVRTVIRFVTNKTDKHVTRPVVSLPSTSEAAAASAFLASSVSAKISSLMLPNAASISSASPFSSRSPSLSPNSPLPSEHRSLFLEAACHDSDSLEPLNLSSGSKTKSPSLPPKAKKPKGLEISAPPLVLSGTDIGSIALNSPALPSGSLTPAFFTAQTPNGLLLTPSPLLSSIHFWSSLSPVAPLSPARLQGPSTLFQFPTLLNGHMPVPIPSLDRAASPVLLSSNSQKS
The method, boiled down:
as §1

The next test concerns the target T7, FEV (Homo sapiens, UniProt Q99581 1-238).
T7 sequence: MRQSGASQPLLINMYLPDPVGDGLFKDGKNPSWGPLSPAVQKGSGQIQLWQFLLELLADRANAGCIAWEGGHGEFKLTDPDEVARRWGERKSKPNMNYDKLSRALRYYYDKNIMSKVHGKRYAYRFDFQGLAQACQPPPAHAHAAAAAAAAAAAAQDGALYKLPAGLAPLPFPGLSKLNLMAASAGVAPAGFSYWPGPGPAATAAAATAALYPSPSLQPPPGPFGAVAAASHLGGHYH
The method, boiled down:
as §1

The target in the next test is ETV5 (Homo sapiens, UniProt P41161 1-510). The method, boiled down:
as §1

The target of a further test is T8, SPIC (Homo sapiens, UniProt Q8N5J4 1-248).
T8 sequence: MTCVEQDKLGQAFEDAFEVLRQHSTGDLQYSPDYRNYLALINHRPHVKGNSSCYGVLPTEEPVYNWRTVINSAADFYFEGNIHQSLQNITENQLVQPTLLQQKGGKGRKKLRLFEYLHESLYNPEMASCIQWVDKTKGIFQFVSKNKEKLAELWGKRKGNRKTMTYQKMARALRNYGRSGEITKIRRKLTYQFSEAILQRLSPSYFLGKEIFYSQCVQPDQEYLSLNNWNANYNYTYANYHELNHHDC
The method, boiled down: as §1

The next test deals with ELF4 (Homo sapiens, UniProt Q99607 1-663). The method, boiled down: as §1
A further test deals with T9, ELK4 (Homo sapiens, UniProt P28324-2 1-405).
T9 sequence: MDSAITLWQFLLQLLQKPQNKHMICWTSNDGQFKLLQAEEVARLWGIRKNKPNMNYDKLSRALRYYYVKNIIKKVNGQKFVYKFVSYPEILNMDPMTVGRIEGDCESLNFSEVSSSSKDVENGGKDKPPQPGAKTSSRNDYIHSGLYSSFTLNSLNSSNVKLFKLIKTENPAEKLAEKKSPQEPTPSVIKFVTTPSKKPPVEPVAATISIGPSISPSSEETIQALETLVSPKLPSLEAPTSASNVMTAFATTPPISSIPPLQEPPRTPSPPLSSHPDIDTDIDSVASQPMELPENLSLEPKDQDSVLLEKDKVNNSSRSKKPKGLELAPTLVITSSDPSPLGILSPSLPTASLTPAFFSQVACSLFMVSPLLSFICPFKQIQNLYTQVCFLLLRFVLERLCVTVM
The method, boiled down:
as §1

Another test concerns the target T10, ETV2 (Homo sapiens, UniProt O00321 1-342).
T10 sequence: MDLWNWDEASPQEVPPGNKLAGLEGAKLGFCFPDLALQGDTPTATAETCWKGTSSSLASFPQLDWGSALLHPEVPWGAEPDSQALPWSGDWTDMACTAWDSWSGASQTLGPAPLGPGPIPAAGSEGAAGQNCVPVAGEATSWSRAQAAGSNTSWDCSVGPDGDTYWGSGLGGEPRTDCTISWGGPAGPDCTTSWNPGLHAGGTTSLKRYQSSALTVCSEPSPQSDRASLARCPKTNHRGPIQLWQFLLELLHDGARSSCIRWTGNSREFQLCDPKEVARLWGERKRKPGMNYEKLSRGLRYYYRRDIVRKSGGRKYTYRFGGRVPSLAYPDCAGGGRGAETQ
The method, boiled down: as §1

The next test has as its target T11, ELF3 (Homo sapiens, UniProt P78545 1-371).
T11 sequence: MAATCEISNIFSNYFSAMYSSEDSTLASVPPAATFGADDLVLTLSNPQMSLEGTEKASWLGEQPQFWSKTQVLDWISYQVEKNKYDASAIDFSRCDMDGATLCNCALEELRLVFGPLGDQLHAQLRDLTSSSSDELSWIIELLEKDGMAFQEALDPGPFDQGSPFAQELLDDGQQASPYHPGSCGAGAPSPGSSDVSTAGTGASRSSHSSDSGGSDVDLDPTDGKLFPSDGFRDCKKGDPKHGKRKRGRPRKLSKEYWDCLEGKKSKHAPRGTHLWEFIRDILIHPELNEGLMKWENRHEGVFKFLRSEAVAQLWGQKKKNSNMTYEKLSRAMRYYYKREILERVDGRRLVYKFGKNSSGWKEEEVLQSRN
Summed up: as §1

For a further test, the target named is CRX (Homo sapiens, UniProt O43186 1-299). The method, boiled down:
as §1

In a further test the target is ETV1 (Homo sapiens, UniProt P50549 1-477). Summed up:
as §1

ELF1, sequence (P32519 whole entry): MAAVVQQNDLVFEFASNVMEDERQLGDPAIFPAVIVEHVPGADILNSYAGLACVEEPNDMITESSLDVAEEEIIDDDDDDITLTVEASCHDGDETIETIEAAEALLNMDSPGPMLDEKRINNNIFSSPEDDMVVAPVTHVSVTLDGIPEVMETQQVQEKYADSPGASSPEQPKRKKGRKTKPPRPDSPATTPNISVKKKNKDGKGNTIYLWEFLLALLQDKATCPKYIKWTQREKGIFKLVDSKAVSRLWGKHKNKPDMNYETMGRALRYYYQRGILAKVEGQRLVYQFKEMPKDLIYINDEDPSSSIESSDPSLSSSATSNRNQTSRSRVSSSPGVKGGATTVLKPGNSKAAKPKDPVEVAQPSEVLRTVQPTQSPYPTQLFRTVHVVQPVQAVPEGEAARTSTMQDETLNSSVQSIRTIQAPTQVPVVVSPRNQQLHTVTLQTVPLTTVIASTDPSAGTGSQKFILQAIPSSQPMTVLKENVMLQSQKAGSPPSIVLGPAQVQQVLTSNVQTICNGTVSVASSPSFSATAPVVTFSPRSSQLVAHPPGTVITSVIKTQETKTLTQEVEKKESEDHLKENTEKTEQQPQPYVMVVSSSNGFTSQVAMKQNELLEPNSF
ETV5, sequence (P41161 whole entry): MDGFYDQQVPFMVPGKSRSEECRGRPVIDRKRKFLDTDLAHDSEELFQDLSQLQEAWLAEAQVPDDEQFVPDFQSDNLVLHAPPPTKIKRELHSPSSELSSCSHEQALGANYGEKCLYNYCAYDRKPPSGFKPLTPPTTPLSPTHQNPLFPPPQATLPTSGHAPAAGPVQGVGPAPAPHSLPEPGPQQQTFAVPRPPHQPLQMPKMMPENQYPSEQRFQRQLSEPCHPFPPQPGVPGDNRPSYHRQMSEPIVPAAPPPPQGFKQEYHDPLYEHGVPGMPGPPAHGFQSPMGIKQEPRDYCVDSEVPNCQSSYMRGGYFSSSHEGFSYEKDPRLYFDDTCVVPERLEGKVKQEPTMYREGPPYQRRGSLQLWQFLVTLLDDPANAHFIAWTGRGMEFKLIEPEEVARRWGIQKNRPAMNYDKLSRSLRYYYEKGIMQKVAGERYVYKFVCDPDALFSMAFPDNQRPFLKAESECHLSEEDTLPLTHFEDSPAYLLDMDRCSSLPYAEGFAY
CRX, sequence (O43186 whole entry): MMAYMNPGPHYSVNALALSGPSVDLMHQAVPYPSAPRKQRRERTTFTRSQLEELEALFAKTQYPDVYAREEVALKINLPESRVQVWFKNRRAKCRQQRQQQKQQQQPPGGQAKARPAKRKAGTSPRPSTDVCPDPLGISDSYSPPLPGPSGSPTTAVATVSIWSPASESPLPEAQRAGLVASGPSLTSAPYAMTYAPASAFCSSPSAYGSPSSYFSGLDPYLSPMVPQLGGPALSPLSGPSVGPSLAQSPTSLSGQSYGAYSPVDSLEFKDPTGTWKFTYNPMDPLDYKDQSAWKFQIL
ETV1, sequence (P50549 whole entry): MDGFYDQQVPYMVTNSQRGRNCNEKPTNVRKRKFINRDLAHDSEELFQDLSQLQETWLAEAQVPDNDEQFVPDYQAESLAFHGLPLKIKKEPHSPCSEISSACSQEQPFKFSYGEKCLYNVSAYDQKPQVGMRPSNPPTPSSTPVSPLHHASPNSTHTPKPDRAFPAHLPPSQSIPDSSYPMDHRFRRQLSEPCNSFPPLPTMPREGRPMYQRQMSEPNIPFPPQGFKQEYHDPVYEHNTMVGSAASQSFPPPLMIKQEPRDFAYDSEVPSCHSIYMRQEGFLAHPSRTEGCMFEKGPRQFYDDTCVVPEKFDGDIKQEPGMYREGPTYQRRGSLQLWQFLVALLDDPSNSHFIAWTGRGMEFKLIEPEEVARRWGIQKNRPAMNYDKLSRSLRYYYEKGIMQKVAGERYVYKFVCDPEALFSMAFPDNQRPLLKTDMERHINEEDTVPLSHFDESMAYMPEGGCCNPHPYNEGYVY
SPIB, sequence (Q01892 whole entry): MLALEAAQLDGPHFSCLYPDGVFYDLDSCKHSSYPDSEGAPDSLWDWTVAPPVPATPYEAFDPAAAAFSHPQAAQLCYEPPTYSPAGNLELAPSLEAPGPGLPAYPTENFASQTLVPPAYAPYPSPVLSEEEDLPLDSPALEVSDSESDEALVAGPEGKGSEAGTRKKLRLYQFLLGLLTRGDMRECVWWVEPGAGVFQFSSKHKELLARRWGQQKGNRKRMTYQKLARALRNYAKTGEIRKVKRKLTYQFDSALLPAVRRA
ELF4, sequence (Q99607 whole entry): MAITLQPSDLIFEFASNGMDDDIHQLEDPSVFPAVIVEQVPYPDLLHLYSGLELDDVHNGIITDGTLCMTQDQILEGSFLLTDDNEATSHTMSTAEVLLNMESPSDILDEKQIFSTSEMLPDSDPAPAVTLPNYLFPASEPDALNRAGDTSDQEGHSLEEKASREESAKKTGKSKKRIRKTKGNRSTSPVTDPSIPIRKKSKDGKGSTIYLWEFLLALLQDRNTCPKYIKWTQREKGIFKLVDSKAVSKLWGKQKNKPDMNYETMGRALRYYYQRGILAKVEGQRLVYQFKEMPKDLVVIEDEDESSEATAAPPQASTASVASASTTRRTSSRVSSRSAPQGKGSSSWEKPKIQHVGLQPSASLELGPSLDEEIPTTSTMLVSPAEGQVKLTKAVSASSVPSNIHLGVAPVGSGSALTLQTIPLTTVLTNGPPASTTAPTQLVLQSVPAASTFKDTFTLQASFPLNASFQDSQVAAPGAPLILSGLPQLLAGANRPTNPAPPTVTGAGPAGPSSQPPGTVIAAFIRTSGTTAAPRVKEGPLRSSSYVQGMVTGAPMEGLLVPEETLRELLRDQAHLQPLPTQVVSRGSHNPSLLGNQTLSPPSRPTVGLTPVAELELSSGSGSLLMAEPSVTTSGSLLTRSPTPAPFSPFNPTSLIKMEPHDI

As for CGGTTT, the binding signal with FLI1 is 1.26 fold enrichment (6-mer frequency, TF over GST control); with ELK1, 1.18 fold enrichment (6-mer frequency, TF over GST control); in the test with GABPA, 1.25 fold enrichment (6-mer frequency, TF over GST control); in the test with ERG it was 1.33 fold enrichment (6-mer frequency, TF over GST control); in the test with ELF1, 1.26 fold enrichment (6-mer frequency, TF over GST control); with EHF, 1.27 fold enrichment (6-mer frequency, TF over GST control). Further, the binding signal with SPI1 is 1.44 fold enrichment (6-mer frequency, TF over GST control); with SPIB, 1.23 fold enrichment (6-mer frequency, TF over GST control); in the test with ELK3, 1.25 fold enrichment (6-mer frequency, TF over GST control); with FEV, 1.44 fold enrichment (6-mer frequency, TF over GST control); with ETV5 it was 1.21 fold enrichment (6-mer frequency, TF over GST control); in the test with SPIC, 1.23 fold enrichment (6-mer frequency, TF over GST control). The binding signal with ELF4 is 1.21 fold enrichment (6-mer frequency, TF over GST control); with ELK4, 1.23 fold enrichment (6-mer frequency, TF over GST control); with ETV2, 1.11 fold enrichment (6-mer frequency, TF over GST control); with ELF3 it was 1.24 fold enrichment (6-mer frequency, TF over GST control); with CRX, 1.05 fold enrichment (6-mer frequency, TF over GST control); with ETV1, 1.32 fold enrichment (6-mer frequency, TF over GST control).

With CGCTCA, the binding signal is 1.13 fold enrichment (6-mer frequency, TF over GST control) with FLI1; 1.21 fold enrichment (6-mer frequency, TF over GST control) with ELK1; 1.16 fold enrichment (6-mer frequency, TF over GST control) in the test with GABPA; 1.25 fold enrichment (6-mer frequency, TF over GST control) with ERG; 1.13 fold enrichment (6-mer frequency, TF over GST control) with ELF1; 1.18 fold enrichment (6-mer frequency, TF over GST control) with EHF. For the same sequence, the binding signal with SPI1 is 1.16 fold enrichment (6-mer frequency, TF over GST control); in the test with SPIB it was 1.16 fold enrichment (6-mer frequency, TF over GST control); with ELK3 it was 1.13 fold enrichment (6-mer frequency, TF over GST control); in the test with FEV, 1.13 fold enrichment (6-mer frequency, TF over GST control); with ETV5, 1.19 fold enrichment (6-mer frequency, TF over GST control); in the test with SPIC, 1.06 fold enrichment (6-mer frequency, TF over GST control). Also, the binding signal with ELF4 is 1.24 fold enrichment (6-mer frequency, TF over GST control); with ELK4, 1.32 fold enrichment (6-mer frequency, TF over GST control); with ETV2, 1.26 fold enrichment (6-mer frequency, TF over GST control); with ELF3, 1.16 fold enrichment (6-mer frequency, TF over GST control); with CRX, 1.2 fold enrichment (6-mer frequency, TF over GST control); with ETV1, 1.13 fold enrichment (6-mer frequency, TF over GST control).

Source of the values: publication PMC7862700, “An all-to-all approach to the identification of sequence-specific readers for epigenetic DNA modifications on cytosine”.
